# Compound activity from PubChem.
# This is a sample that favours compounds with a hit; in the whole collection about 2.8% have one here.
# rCAG RNA binder: binders of r(CAG) RNA repeats, primary screen, biochemical, fluorescence; 370,000 tested, 1.3% active; inhibition, % at 3 µM; r(CAG) RNA repeat, TO-PRO-1 dye displacement fluorescence;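 active = inhibition above the plate cutoff, the mean of all test compounds on that plate plus 3 SD, cut at about 35% in these data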;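 note: higher means more dye released from RNA so lower well fluorescence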
# sPLA2-III inh: human group III sPLA2 inhibitors, primary screen, biochemical, QFRET, BODIPY PC-A2 liposome substrate; QFRET BODIPY PC-A2 liposome hydrolysis, fluorescence; inhibition, % at 12.2 µM; 370,000 tested, 0.56% active; AID 743126, 2013;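 active = inhibition above mean plus 3 SD of compounds lying within the high and low control bounds, cut at about 19% in these data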
# Target sequence (Q9NZ20 whole entry, looked up): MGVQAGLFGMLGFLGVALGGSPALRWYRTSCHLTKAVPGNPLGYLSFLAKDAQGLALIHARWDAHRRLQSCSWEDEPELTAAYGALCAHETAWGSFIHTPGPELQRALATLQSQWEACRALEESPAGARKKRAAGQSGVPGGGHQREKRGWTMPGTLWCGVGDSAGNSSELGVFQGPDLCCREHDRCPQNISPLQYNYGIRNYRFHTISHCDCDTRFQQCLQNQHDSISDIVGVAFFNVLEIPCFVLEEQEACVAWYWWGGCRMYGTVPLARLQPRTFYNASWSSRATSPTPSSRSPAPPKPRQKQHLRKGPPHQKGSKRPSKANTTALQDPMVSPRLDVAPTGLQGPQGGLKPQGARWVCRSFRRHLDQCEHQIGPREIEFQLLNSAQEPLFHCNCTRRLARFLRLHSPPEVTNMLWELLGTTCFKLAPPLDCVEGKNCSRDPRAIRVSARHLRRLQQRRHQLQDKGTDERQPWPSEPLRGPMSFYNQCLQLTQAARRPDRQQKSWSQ
# MsrA act: bovine MsrA enzyme activators, primary screen, biochemical, absorbance, HTS. purified bovine MsrA, absorbance read-out. activation, % at 10.6 µM. 360,000 tested, 0.3% active. AID 602163, 2012; in the data active = activation above about 7.5%
# MsrA inhibitor: bovine MsrA enzyme inhibitors, primary screen, biochemical, absorbance, HTS; inhibition, % at 15.5 µM; 360,000 tested, 0.75% active; Methionine sulfoxide reductase A (Bos taurus); purified bovine MsrA, absorbance read-out; in the data active = inhibition above about 4.5%
# rCAG binder conf: small molecules binding CAG repeat RNA – biochemical, fluorescence, confirmation. shares compounds with rCAG RNA binder. r(CAG) RNA repeat, TO-PRO-1 dye displacement fluorescence. inhibition, % at 3 µM. 4,300 tested, 70% active. AID 652065, 2013;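 active = inhibition above a per-plate cutoff, the mean inhibition of sample wells plus 3 SD, cut at about 35% in these data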;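 note: loss of TO-PRO-1 fluorescence as compound displaces dye from 1x1 AA loop RNA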
# dCAG dye counter: displacement of TO-PRO-1 from CAG DNA duplex, counter-screen for rCAG RNA repeat binder project, biochemical, fluorescence, TO-PRO-1 dye, d(CAG) DNA oligo | d(CAG) DNA oligo TO-PRO-1 dye displacement | 4,300 tested, 94% active | shares compounds with rCAG RNA binder | inhibition, % at 3 µM;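 active = inhibition above its plate's cutoff, the mean test-well inhibition plus 3 SD, cut at about 4.8% in these data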;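 note: hits displace the dye from DNA and so lower well fluorescence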
# dCAG dye DR: inhibitors of DNA CAG/GTC TO-PRO-1 complex, dose response, counter-screen for rCAG RNA repeat binder project, biochemical, fluorescence, TO-PRO-1 dye | shares compounds with rCAG RNA binder | DNA CAG/GTC duplex TO-PRO-1 dye displacement fluorescence | IC50, µM | 250 tested, 20% active; in the data active = IC50 below about 10 µM
# A number is an active result; i = inactive; nt = not tested or not shown.
SMILES,rCAG RNA binder,sPLA2-III inh,MsrA act,MsrA inhibitor,rCAG binder conf,dCAG dye counter,others
Cc1cccc2c(N=NC(=O)c3ccc(NS(=O)(=O)c4cccs4)cc3)c(O)[nH]c12,42,i,i,i,72,30,
CCOc1ccc(C2C(C(=O)Nc3ccccc3)=C(C)N=c3s/c(=C/c4cccc(OCC(=O)O)c4)c(=O)n32)cc1 (stereo not drawn),67,i,i,i,83,54,
CC(C)c1cc(C(=O)O)c2ccccc2n1,40,i,i,i,i,i,
CC(C)(C)C(=O)Nc1ccc(C(=O)Nc2cccc(Oc3ccc(C(=O)O)c(C(=O)O)c3)c2)cc1,i,i,i,i,nt,nt,
Cn1c(=O)c2c(-c3ccccc3)n(-c3cc([N+](=O)[O-])ccc3O)cc2n(C)c1=O,i,i,i,i,nt,nt,
CCOC(=O)CSc1nc(N)c(C#N)c(-c2ccc(OCC)cc2)c1C#N,i,i,i,i,nt,nt,
COc1ccc(Br)c2oc(S)cc(=O)c12,40.7,i,i,i,i,7.6,
COc1ccc(C(C(=O)Nc2c(C)cccc2C)n2c(=O)c(-c3ccco3)nc3ccccc32)cc1 (stereo not drawn),38,i,nt,i,i,10,
CN(Cc1ccc(F)cc1)S(=O)(=O)c1nnc(NC(=O)c2ccccc2Br)s1,68,i,i,i,48,14,
CCOC(=O)c1c(NC(=O)CN2C(=O)N(C)C3(CCCCC3)C2=O)sc(C(=O)N(C)C)c1C,i,i,i,i,nt,nt,
COc1ccccc1-c1cc(NC=O)c2ncc(-c3cccc(C(C)=O)c3)n2c1,i,i,i,i,nt,nt,
COc1ccc(C(=O)N/C(=C\c2ccc3c(c2)OCO3)C(=O)Nc2ccc(C(=O)O)cc2)cc1,i,i,i,i,nt,nt,
COc1cc(OC)c(NC(=O)c2ccc3c(SCC(=O)O)c4c(nc3c2)CCCC4)cc1Cl,50.6,i,i,i,62.1,24.4,
O=C(Nc1ccc(S(=O)(=O)Nc2nccs2)cc1)c1cccc(N2C(=O)c3ccccc3C2=O)c1,68.9,i,i,i,58.2,23.3,
O=C(CN1/C(=C(/O)c2ccccc2)C(=O)c2ccccc2S1(=O)=O)c1ccccc1,i,i,i,i,nt,nt,
Cc1ccc(C(=O)CSc2nc(O)cc(=O)[nH]2)cc1C,i,i,i,i,nt,nt,
CC(C)=CC(=O)Nc1ccc(S(=O)(=O)Nc2onc(C)c2C)cc1,i,i,i,i,nt,nt,
CS(=O)(=O)c1ccc(-c2cccc(NC(=O)COc3ccccc3)c2)nn1,i,i,i,i,nt,nt,
COc1ccc(CN(C)S(=O)(=O)c2nnc(NC(=O)c3cccc(F)c3)s2)cc1,41,i,i,i,64,25,
Cc1ccc(NS(=O)(=O)c2cc(Br)cnc2N)c(Cl)c1,i,i,i,i,nt,nt,
N=C1S/C(=C\c2ccco2)C(=O)N1c1ccc2c(c1)OCO2,38.2,i,i,i,i,11.5,
COc1cc(C)ccc1S(=O)(=O)NC(=O)C1(C)CCN1C(=O)C1(c2ccc(Cl)cc2)CCC1 (stereo not drawn),42.0,i,i,i,i,5.4,
CCCc1cc(=O)[nH]c(SCC(=O)Nc2ccc(OCc3ccccc3)cc2)n1,i,i,i,i,nt,nt,
COc1cccc(/C=C/C(=O)c2ccc(NS(=O)(=O)c3ccc(C)cc3)cc2)c1,35,i,i,i,62,21,
Cc1ccc(S(=O)(=O)NNC(=O)c2c(O)c3ccccc3[nH]c2=O)cc1,i,i,i,i,nt,nt,
SMILES,rCAG RNA binder,sPLA2-III inh,MsrA act,MsrA inhibitor,rCAG binder conf,dCAG dye counter,others
CN(Cc1ccc(F)cc1)S(=O)(=O)c1nnc(NC(=O)c2ccccc2)s1,42,i,i,i,43,11,
CCC1=C(C)CN(C(=O)NCCc2ccc(S(=O)(=O)NC(=O)NC3CCC(C)CC3)cc2)C1=O (stereo not drawn),42,i,i,i,i,5.0,
Cc1cccnc1NC(=O)CSc1ccc2c(c1)OCCO2,i,i,i,i,nt,nt,
Clc1ccc2nc3c4ccccc4cnn3c2c1,i,i,i,i,nt,nt,
Cc1ccc(S(=O)(=O)Nc2ccc3ccccc3c2[N+](=O)[O-])cc1,61.1,i,i,i,52.2,17.7,
CCC(C(=O)O)n1nnc(-c2ccc(-c3ccc(OC)cc3)cc2)n1 (stereo not drawn),48,i,i,i,36,10,
CCc1nnc(NC(=O)c2ccc3c(c2)C(=O)N(CC(C)C)C3=O)s1,i,i,nt,i,nt,nt,
O=C(/C=C/c1ccco1)NCc1ccco1,i,i,i,i,nt,nt,
Cc1cc(OCC(=O)NNC(=S)NC(=O)c2ccc(Br)o2)ccc1Cl,45,i,i,i,69,22,dCAG dye DR=i
CN(C)/C=C(/C#N)C(=O)c1cccc(Oc2ccc(C(C)(C)C)cc2)c1,50.1,i,i,i,i,6.1,
CC[C@@H](C)[C@H](NC(=O)Cc1c(C)c2cc3c(C)c(C)oc3c(C)c2oc1=O)C(=O)O,37.1,i,i,i,i,7.1,
COc1ccc(OC)c(CNc2ccc3c(c2)nc(C)n3C)c1,44,i,i,i,i,i,
CC(=O)n1nc(-c2ccccc2)nc1NCc1cccs1,i,i,i,i,nt,nt,
COc1ccc(OCC(=O)Nc2ccc(C(=O)Nc3ccccc3C(=O)O)cc2)cc1,73,i,i,i,75,30,dCAG dye DR=i
Cc1nn(CC(=O)Nc2ccc(C(=O)N3CCCCC3)cc2)c(=O)c2ccccc12,i,i,i,i,nt,nt,
O=C(N/N=C/c1cc2ccccc2nc1Cl)[C@H]1C[C@@H]1c1ccccc1,i,i,i,i,nt,nt,
N#CCCn1cc(C(=O)CN2C(=O)C(=O)N(C3CCCC3)C2=O)c2ccccc21,i,i,i,i,nt,nt,
CC(C)C[C@H](NC(=O)N1CCn2c1nc1ccccc12)C(=O)NCc1ccco1,i,i,i,i,nt,nt,
O=C(CCC(=O)N1CCCCC1)Nc1nnc(C2CCCCC2)s1,i,i,i,i,nt,nt,
Cc1ccc(C2c3[nH]c4ccccc4c3C[C@H]3C(=O)N(c4ccccc4C(=O)N4CCC[C@@H]4C(=O)O)C(=O)N23)cc1 (stereo partly drawn),39.2,i,i,i,56.8,19.4,
